Assay outcomes as filed in PubChem.
TAR Tat displ: TAR RNA-Tat peptide displacers, HIV-1, primary screen, biochemical, FRET, FAM/TAMRA-labeled Tat. HIV-1 TAR RNA, Tat peptide displacement FRET; hits give high values. z-score (concentration not given with the values). 0.6% of 100,000 active; active means z-score of 3 or more in at least 2 runs
CDC25B-CDK2 inh: primary biochemical HTRF screen for blockers of M-phase inducer phosphatase 2 binding to CDK2/cyclin A. P30305+P24941. HTRF CDC25B-CDK2/CyclinA binding, anti-His/anti-Flag; hits give high values. z-score (concentration not given with the values). 0.72% of 94,000 active. AID 1259370, 2018; in the data active means z-score above about 3.2
Large screens that a line does not name were inactive. In the library only some 0.93% were active in any assay of this set; here they are far more common.

Cc1cc(N2CCN(CCO)CC2)n2nc(C(F)(F)F)c(-c3ccc(F)cc3)c2n1	none
Fc1ccc(NCc2ccncc2)cc1	CDC25B-CDK2 inh 15
CCOC(=O)CN1CSC2=C(C#N)C(c3ccc(Cl)cc3)CC(=O)N2C1 (stereo unspecified)	CDC25B-CDK2 inh 3.8
O=c1c(O)c(-c2ccccc2O)oc2cc(O)cc(O)c12	none (no result: CDC25B-CDK2 inh)
CC1(C)CC(=O)C2=C(C1)Nc1nc(SCc3ccccc3)nn1C2c1ccc(F)cc1 (stereo unspecified)	none
Cc1cccc(C(=O)N2c3ncnn3C3(CCCCC3)[C@@H]3CCCC[C@@H]32)c1	TAR Tat displ 9.2
Cc1nc(S(=O)(=O)Nc2ccccc2)cn1C	none (no result: CDC25B-CDK2 inh)
COc1cccc(C2CC(=O)N3CN(c4ccc(OC)cc4OC)CSC3=C2C#N)c1 (stereo unspecified)	CDC25B-CDK2 inh 5.9
Cc1ccccc1N1CSC2=C(C#N)C(c3cccc(F)c3)CC(=O)N2C1 (stereo unspecified)	CDC25B-CDK2 inh 8
CCn1c(SCC(=O)Nc2nc(C)cs2)nnc1-c1cc2ccccc2o1	TAR Tat displ 5.3 (no result: CDC25B-CDK2 inh)
CCc1nnc2sc(NC(=O)c3ccco3)nn12	none
CCOC(=O)c1sc2nc(C)cc(C)c2c1N(C(C)=O)C(C)=O	none
N#CC1=C2SCN(Cc3ccccc3)CN2C(=O)CC1c1ccc2c(c1)OCO2 (stereo unspecified)	CDC25B-CDK2 inh 4
O=C(O)c1sccc1S(=O)(=O)Nc1ccccc1N1CCOCC1	CDC25B-CDK2 inh 19 (no result: TAR Tat displ)
CCOC(=O)c1cnc(SC(CC)C(=O)N2CCc3ccccc32)nc1N (stereo unspecified)	none (no result: CDC25B-CDK2 inh)
COc1ccc(-c2ccc(NS(C)(=O)=O)cc2)nn1	none (no result: CDC25B-CDK2 inh)
O=C1CC(c2ccccc2F)C2=C(CC(c3ccccc3Cl)CC2=O)N1 (stereo unspecified)	none
Cc1ccc(NS(=O)(=O)c2cc(/C=C/c3onc(C)c3[N+](=O)[O-])ccc2C)cc1Cl	none (no result: CDC25B-CDK2 inh)
CN1C(=O)C2CCCCN2c2ccc(C(=O)NC3CC3)cc21 (stereo unspecified)	none (no result: CDC25B-CDK2 inh)
O=C(CN1Cc2ccccc2C1=O)Nc1ccc(Cl)cn1	none (no result: CDC25B-CDK2 inh)
NS(=O)(=O)c1ccc(NC(=O)c2[nH]nc3c2COc2ccccc2-3)cc1	none (no result: CDC25B-CDK2 inh)
COC(=O)c1[nH]c2sc3c(c2c1NC(C)=O)CCCC3	none
COc1ccccc1OCCCCn1c(CN2CCCCC2)nc2ccccc21	none
Oc1ccccc1/C=C/c1nc(-c2ccccc2O)n(-c2ccccc2)n1	none
COC(=O)CC(C(=O)OC)P(=O)(O)CN(C)S(C)(=O)=O (stereo unspecified)	CDC25B-CDK2 inh 4.5 (no result: TAR Tat displ)
O=c1c(-c2cc(O)c(O)c(O)c2)coc2cc(O)c(O)c(O)c12	TAR Tat displ 26 (no result: CDC25B-CDK2 inh)
O=c1c(O[C@@H]2OC([C@H](O)CO)[C@H](O)[C@H]2O)c(-c2ccc(O)c(O)c2)oc2cc(O)cc(O)c12 (stereo partly specified)	TAR Tat displ 26.9 (no result: CDC25B-CDK2 inh)
COc1ccc(C2CC(=O)N3CN(CCC(C)C)CSC3=C2C#N)cc1OC (stereo unspecified)	CDC25B-CDK2 inh 4.7
Cc1nc2nc(-c3ccccc3)cc(=O)n2[nH]1	none
O=c1c(O)c(-c2cc(O)c(O)c(O)c2)oc2cc(O)cc(O)c12	TAR Tat displ 38
CCCOc1ccc(C2C3=C(CC(C)(C)CC3=O)Nc3cc(OC)c(OC)cc32)cc1 (stereo unspecified)	none
O=C(CSc1nnc2sc3ccccc3n12)N1CCc2ccccc21	none (no result: TAR Tat displ)
O=C1CCN(c2cc(Nc3ccc(C(=O)O)cc3)c3c4c(onc24)-c2ccccc2C3=O)CC1	TAR Tat displ 26.7
Cc1cc(C)c2c(CC(=O)N(Cc3ccco3)C3CCS(=O)(=O)C3)coc2c1 (stereo unspecified)	none
CCc1ccc(C(c2ccc(CC)o2)c2cc3c(cc2[N+](=O)[O-])OCCO3)o1	CDC25B-CDK2 inh 4.4 (no result: TAR Tat displ)
O=C1CCSc2c1cccc2C(=O)N1CCOCC1	none (no result: CDC25B-CDK2 inh)
COC(=O)CCc1ccc(OCC(O)CNC(C)C)cc1 (stereo unspecified)	none (no result: CDC25B-CDK2 inh)
O=C(OCCN(C1=NS(=O)(=O)c2ccccc21)c1ccc(Cl)cc1)c1cccs1	none
C=CCSc1nnc(NC(=O)c2cc(=O)c3cc(CC)ccc3o2)s1	TAR Tat displ 9.8
Cc1c(NS(=O)(=O)c2ccc(Cl)cc2)c(-n2cnnc2)nn1C	none
O=c1oc(Cc2ccccc2)nc2scc(-c3ccccc3)c12	none
CCC(CC)C(=O)NCCNC(=O)c1nonc1N	none
Cc1cc2nc(CSCC(=O)Nc3ccc(Cl)cc3)cc(=O)n2o1	none (no result: CDC25B-CDK2 inh)
Cc1cccc(N2CSC3=C(C#N)C(c4ccc(C)o4)CC(=O)N3C2)c1 (stereo unspecified)	none
COc1cc(-c2oc3cc(O)cc(O)c3c(=O)c2OC[C@@H]2OC(O[C@@H]3O[C@@H](C)[C@H](O)[C@@H](O)[C@H]3O)[C@@H](O)[C@H](O)[C@@H]2O)ccc1O (stereo partly specified)	none (no result: CDC25B-CDK2 inh)
CCOc1cc(/C=C2\SC(=Nc3cccc(Cl)c3C)NC2=O)ccc1O	none (no result: TAR Tat displ)
CCCn1nnc2cc(-c3noc(COc4ccc(Cl)cc4)n3)ccc21	none (no result: CDC25B-CDK2 inh)
CCn1c(Sc2c(-c3ccccc3)c3ccc(Cl)cc3[nH]c2=O)nnc1-c1nn(C)cc1N	none (no result: TAR Tat displ)
COc1ccc(Nc2ncccc2N)cc1	CDC25B-CDK2 inh 13
COc1cccc2c1Oc1nc(-c3ccc(Br)cc3)[nH]c(=O)c1C2	none
